Screening results as filed in PubChem BioAssay.
Rows were chosen to be rich in hits. Some 1.4% of all compounds tested hit in one or more screens of this group.
p-CIP stab down = p/CIP protein destabilization; Q05BA5; decrease of EGFP signal, % at 10 µM; AID 1984; 0.01% of 290,000 active; F442A p/CIP-EGFP cells, EGFP fluorescence, 16 h;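 active = EGFP signal decrease of at least 30% at 10 µM or well 3 SD below plate mean, unless failing retest; inactive = the rest, including hits failing retest or dose response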
Target sequence (Q05BA5 1-1403): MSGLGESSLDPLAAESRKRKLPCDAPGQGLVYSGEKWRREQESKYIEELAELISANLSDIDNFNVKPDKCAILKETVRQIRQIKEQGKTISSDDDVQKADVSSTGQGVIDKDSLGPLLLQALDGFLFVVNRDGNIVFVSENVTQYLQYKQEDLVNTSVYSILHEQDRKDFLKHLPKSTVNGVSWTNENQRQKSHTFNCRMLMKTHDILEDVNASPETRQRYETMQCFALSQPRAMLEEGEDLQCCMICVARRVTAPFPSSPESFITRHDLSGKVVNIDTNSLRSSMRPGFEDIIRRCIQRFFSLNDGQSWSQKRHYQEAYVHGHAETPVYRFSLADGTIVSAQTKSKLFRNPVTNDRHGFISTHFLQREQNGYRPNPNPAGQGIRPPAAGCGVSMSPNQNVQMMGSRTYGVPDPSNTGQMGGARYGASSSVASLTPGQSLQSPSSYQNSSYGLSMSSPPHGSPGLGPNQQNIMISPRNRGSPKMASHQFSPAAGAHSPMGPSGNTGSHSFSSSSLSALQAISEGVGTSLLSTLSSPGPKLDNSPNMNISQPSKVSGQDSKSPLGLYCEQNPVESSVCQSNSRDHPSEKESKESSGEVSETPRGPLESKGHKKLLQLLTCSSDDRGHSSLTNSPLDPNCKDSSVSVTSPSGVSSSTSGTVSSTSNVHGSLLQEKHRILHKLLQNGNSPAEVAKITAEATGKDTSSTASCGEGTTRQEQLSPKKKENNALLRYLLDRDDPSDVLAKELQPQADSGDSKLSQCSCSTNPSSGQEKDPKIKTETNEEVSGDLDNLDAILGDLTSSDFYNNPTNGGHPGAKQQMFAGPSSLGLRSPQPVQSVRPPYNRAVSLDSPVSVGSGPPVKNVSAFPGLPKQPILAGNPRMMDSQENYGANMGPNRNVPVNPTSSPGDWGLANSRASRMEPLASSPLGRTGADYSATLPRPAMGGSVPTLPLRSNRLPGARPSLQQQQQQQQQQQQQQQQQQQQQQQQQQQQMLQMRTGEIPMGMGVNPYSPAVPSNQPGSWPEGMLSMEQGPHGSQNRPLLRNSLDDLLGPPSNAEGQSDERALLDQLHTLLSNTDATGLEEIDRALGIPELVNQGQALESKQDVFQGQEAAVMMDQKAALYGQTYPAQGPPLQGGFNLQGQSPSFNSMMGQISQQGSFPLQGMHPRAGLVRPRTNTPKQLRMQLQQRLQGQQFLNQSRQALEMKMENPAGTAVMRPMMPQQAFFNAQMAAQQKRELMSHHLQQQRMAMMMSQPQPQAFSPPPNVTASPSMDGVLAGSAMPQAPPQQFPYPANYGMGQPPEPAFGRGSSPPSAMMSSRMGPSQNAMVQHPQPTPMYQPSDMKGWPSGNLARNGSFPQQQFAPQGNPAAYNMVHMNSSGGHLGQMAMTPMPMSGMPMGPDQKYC
MsrA inhibitor = inhibitors of bovine MsrA; purified bovine MsrA, absorbance read-out; inhibition, % at 15.5 µM; 0.75% of 360,000 active; in the data active = inhibition above about 4.5%;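 note: 0% = vehicle wells with enzyme and 100% = reference inhibitor wells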
bovine MsrA act = activators of bovine methionine sulfoxide reductase A; purified bovine MsrA, absorbance read-out; activation, % at 10.6 µM; 0.3% of 360,000 active; AID 602163; in the data active = activation above about 7.5%;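 note: 0% = vehicle and 100% = reference activator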
14-3-3 Bad inh = disrupts binding of bovine 14-3-3 zeta to phospho-Bad peptide; TR-FRET 14-3-3zeta/Dy647-pBad peptide displacement, 1 h; inhibition, % at 21.7 µM; 0.71% of 220,000 active; AID 781;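 active = inhibition above about 70%, limit read from the data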;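 note: 0% = full 14-3-3 plus peptide FRET controls and 100% = background without 14-3-3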
* = called active by the depositor; . = not tested or not shown; [ ] = remark or other dose.

SMILES | p-CIP stab down | MsrA inhibitor | bovine MsrA act | 14-3-3 Bad inh
COc1cc(C(=O)NCc2ccc(C(=O)NCC(OC)OC)cc2)cc(OC)c1OC | 1.5 | -0.1 | -2.0 | 72.2*
COCCn1nnnc1C(c1ccc2ncccc2c1)N1CCN(c2ccccc2F)CC1 (stereo not drawn) | -9.4 | -0.2 | -4.2 | 76.1*
Cc1ccc(-c2ccc(/C=N/n3cnnc3)o2)cc1 | -2.3 | 4.1 | -2.1 | 1.4
Nc1ccccc1-c1nc2ccccc2s1 | 4.2 | 1.7 | -6.0 | 72.8*
COc1ccc(-c2ccc(/C=N/NC(=O)Cc3nnc(N)s3)o2)cc1Cl | -0.2 | 3.2 | -6.0 | -0.3
COC1=CC(=O)c2ccccc2C1=O | . | . | 14.1* | .
CCN(CC)C(=O)c1ccc(/C=C/c2c[nH]c3ccccc23)[n+](C)c1 | -28.8 | 1.1 | -1.1 | 10.6
Cn1cccc1C(C(=O)NC1CCCCC1)N(C(=O)Cc1cccs1)c1ccc2c(c1)OCO2 (stereo not drawn) | 5.8 | 0.6 | -3.2 | -7.5
O=C(NCc1ccccc1)[C@@H]1CCCN1C(=O)[C@H]1CCCN1C(=O)c1ccc(Cl)cc1 | . | 0.4 | . | .
CC(=O)c1ccc(OCc2cn(CC(=O)c3ccc(O)cc3)nn2)c(C)c1 | . | 0.9 | -2.9 | .
O=C(c1cccs1)N1CCN(Cc2cccnc2)CC1 | -7.5 | 0.5 | -9.4 | 75.9*
COc1cc(/C=N\NC(=O)c2ccc(C)nc2)ccc1OC(=O)c1ccc2c(c1)OCO2 | 11.7 | -0.4 | -3.4 | 73.9*
Nc1[nH]c(C(=O)c2ccccc2)c(-c2ccc(Cl)cc2)c1C(=O)c1c[nH]c2ccc(Br)cc12 | . | -0.2 | . | .
CC(O)C(NS(=O)(=O)c1ccc(Cl)cc1)C(=O)OCCOc1ccc(F)cc1 (stereo not drawn) | . | 0.2 | 2.8 | .
COc1ccc(F)cc1-c1cc(C(=O)NCc2ccccc2)[nH]n1 | . | -0.9 | -8.0 | .
Cc1ccc(C)c(S(=O)(=O)N2CCN(C(=O)Cn3cnc4c3c(=O)n(C)c(=O)n4C)CC2)c1 | -12.6 | -0.8 | -10.8 | .
O=C(Nc1c2ccccc2nc2ccccc12)C(Cl)(Cl)Cl | 2.3 | . | -15.0 | 79.5*[fluorescence artefact?]
COC(=O)C1=C(C)N(Cc2ccccc2C(F)(F)F)C(=NCc2ccccc2)NC1c1cccc(C(F)(F)F)c1 (stereo not drawn) | . | -2.3 | . | .
Nc1ccccc1O | . | . | 9.4* | .
CCOC(=O)C1(CC)CC(CSc2nc3ccccc3[nH]2)OC1=O (stereo not drawn) | -2.4 | 2.5 | -5.0 | 71.8*
COc1ccc(-n2sc3ccc(F)cc3c2=O)cc1 | . | -0.5 | 12.4* | .
COc1cccc(/C(C#N)=C/c2c(-c3ccc(Cl)cc3)nc3c(C)cccn23)c1 | -6.5 | -0.1 | -3.1 | 71.0*
O=C(N/N=C/C(Br)=C\c1ccccc1)c1cccs1 | -7.6 | 1.9 | -2.9 | 1.3
CCCC1C2C(=O)N(c3ccc(OC)cc3)C(=O)C2ON1c1ccccc1 (stereo not drawn) | 6.4 | -1.1 | -5.3 | 89.8*
COc1ccc(Nc2ccc3c(c2)=NC2(CCCCC2)[N+]=3[O-])cc1 | -29.5 | 14.6* | 5.2 | -28.2
SMILES | p-CIP stab down | MsrA inhibitor | bovine MsrA act | 14-3-3 Bad inh
O=C(CCc1c[nH]c2ccccc12)Nc1ccc(Nc2ccccc2)cc1 | . | 0.6 | . | .
CN(Cc1ccccc1)C(=O)C1CCCN(Cc2ccc(Cl)cc2)C1 (stereo not drawn) | 7.0 | -0.3 | 1.6 | 75.6*
O=C(Cn1cc(COc2ccc(Br)cc2[N+](=O)[O-])nn1)c1ccc(O)cc1 | . | 4.6* | -4.8 | .
C/C=C/c1ccc(OCCCCOc2ccccc2F)c(OC)c1 | 0.2 | 1.1 | -2.7 | -20.7
CC(C)C(=O)Nc1cccc(-c2nc3ncccc3o2)c1 | -5.0 | 1.7 | -3.2 | .
COc1cc(C(=O)Nc2cc(-c3nc4cc(C)ccc4o3)ccc2C)cc(OC)c1OC | -11.4 | 0.0 | -0.7 | 78.6*
COc1cc2c(ccc3cc(OC)c(OC)c(O)c32)cc1O | 6.4 | 0.0 | -4.2 | 77.7*
Cc1cc(C)cc(Oc2nn[nH]n2)c1 | -12.2 | -0.3 | -3.9 | 70.7*
O=C1C=C(c2ccc(Cl)cc2)OC2(CCCC2)O1 | -0.4 | -0.2 | -2.1 | 72.0*
COc1ccc(CCNC(=O)c2c(Cl)ccc(Cl)c2OC)cc1OC | -13.3 | -0.3 | -1.9 | .
CN1CCN(c2ccc(C(=O)c3cn(-c4ccc(F)c(Cl)c4)nn3)cc2)CC1 | -1.3 | -0.9 | -11.8 | 76.3*
NC(=O)C1CCCN(Cc2ccc(Cl)cc2)C1 (stereo not drawn) | -2.4 | -0.5 | -3.6 | 72.4*
CC1CCN(CCCCOc2ccccc2[N+](=O)[O-])CC1 | -14.3 | 0.2 | -2.4 | 84.7*
COc1ccc(C2C(C(C)=O)=C(O)C(=O)N2c2cccnc2)cc1OC (stereo not drawn) | 1.2 | 2.0 | -3.2 | 13.6
C#CCN1C[C@@]2(O)CC[C@@H](O)[C@@H](OC)[C@@H]2[C@@]1(C)[C@H](O)CC=C(C)C | . | 0.3 | . | .
C[C@@H]1CN(c2ccc(N3CCNC[C@H]3C)cc2C#N)CCN1Cc1ccccc1 | . | -0.7 | . | .
O=C(NNC(=O)C1CCN(c2ncccn2)CC1)c1ccc(F)cc1 | -14.6 | 0.5 | -2.6 | .
Cc1cccn2c(=O)c(/C=N/O)c(Nc3ccccc3F)nc12 | 3.6 | 0.3 | -3.0 | 86.9*
COc1ccc(C(=O)Oc2ccc(=O)n(-c3ccccc3)n2)cc1 | -4.2 | 0.6 | -6.0 | 71.7*
CN(N=Nc1nc[nH]c1C(N)=O)C1CCCCC1 | . | 4.6* | -15.7 | .
COc1ccc(OC)c(-c2c3cc(O)c(=O)cc-3oc3cc(O)c(O)cc23)c1 | -59.1 | . | -11.4 | 74.6*[fluorescence artefact?]
O=C(Nc1ccccc1)C1CC(=O)N(Cc2ccccc2)C1 (stereo not drawn) | 12.4 | -1.1 | -6.0 | .
COc1ccc(NC(=O)CSc2ccccn2)cc1OC | -8.8 | 0.5 | -7.5 | 72.0*
C[C@H]1CN(c2ccc(N3CCNC[C@@H]3C)cc2C#N)CCN1Cc1ccccc1 | . | -0.3 | . | .
N#C/C(=C(/O)COC(=O)c1ccc(O)cc1)c1nc2ccccc2[nH]1 | 3.3 | 0.0 | -5.0 | -0.2
SMILES | p-CIP stab down | MsrA inhibitor | bovine MsrA act | 14-3-3 Bad inh
COc1cc(C(=O)Nc2cccc(-c3nc4cc(C)ccc4o3)c2)cc(OC)c1OC | -5.7 | 0.1 | -2.1 | 46.2
CCC(c1nnnn1CCOC)N1CCN(Cc2ccccc2OC)CC1 (stereo not drawn) | -8.1 | 0.2 | -1.7 | 87.8*
O=C(NCc1ccccc1)[C@@H]1CCCN1C(=O)[C@H]1CCCN1C(=O)c1cccc(F)c1 | . | 0.9 | . | .
O=C(NC1CC1)c1ccc(NS(=O)(=O)c2ccccc2)cc1 | -20.6 | 0.7 | -1.8 | .
COc1ccc(NC2=CC(=O)CC(C)(C)C2)cc1 | -7.2 | 3.2 | -2.2 | .
O=S(=O)(c1ccc(Br)s1)N1CCN(c2ccccn2)CC1 | -3.3 | -0.6 | -2.5 | 85.3*
Cc1cccc2c3c([nH]c12)CCN(C)C3 | -11.0 | -2.0 | -2.5 | .
O=C(O)CCCCCN1C(=O)/C(=C\c2ccc(-c3ccc(Cl)cc3)o2)SC1=S | -10.7 | -0.3 | -6.7 | 70.6*
O=C(N[C@H](Cc1ccccc1)C(=O)NCCCc1ccccc1)[C@H]1O[C@@H](n2ccc(=O)[nH]c2=O)[C@H](O)[C@@H]1O | . | -0.1 | . | .
CCCCCCCCN1C(=O)[C@@H](CC(=O)NCCCOCCCC)C[C@@]2(C(=O)OC)C1=C[C@H](C1CCCC1)O[C@@H]2C | . | -0.1 | . | .
O=C(NCc1ccccc1)[C@@H]1CCCN1C(=O)[C@H]1CCCN1C(=O)c1ccc(F)cc1 | . | 0.8 | . | .
Cc1ccc(S(=O)(=O)N2CCC(=O)N(C(COCc3ccc(C(F)(F)F)cc3)Cc3ccccc3)CC2)cc1 (stereo not drawn) | 6.6 | 0.3 | -3.9 | 81.5*
CCOc1ccc(NC(=O)c2ccc3[nH]c(=O)c(=O)[nH]c3c2)cc1 | 8.4 | 4.6* | -3.1 | .
